{
  "source": "PubChem BioAssay",
  "note": "Active and inactive are the calls of the source.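 How the source made its calls: active means Her2 level under about 52% in both replicate screens, with viability over 70% of control (limit read from the data); inconclusive means Her2 under the limit in one screen only, or viability under 70%; inactive means Her2 level above the set limit.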",
  "data": [
    {"tested_on": "not listed separately", "assay": "Her2 expression decrease, cell viability multiplex – SKBR3 breast tumor cells, AlphaScreen, ATP viability, primary screen (AID 461);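 on viability: percent of carrier control wells set as 100% viability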", "conditions": "SKBR3 Her2 protein level, 18-24 h, measured here: SKBR3 viability, ATP luminescence, at 10 µM", "units": {"viability": "%"}, "values": [
      {"smiles": "CCCCC(=O)NCCc1cc2c(C)ccc(C)c2[nH]c1=O", "viability": 101},
      {"smiles": "CN1CCN(C2=C(Cl)C(=O)N(c3cccc(Cl)c3)C2=O)CC1", "viability": 80.5},
      {"smiles": "Cc1ccc(Cn2c(=O)c3ccccc3n3c(CCC(=O)O)nnc23)cc1", "viability": 107},
      {"smiles": "COc1cc(/C=N/n2cnnc2)ccc1OCC(=O)N1CCOCC1", "viability": 84},
      {"smiles": "CCC(C)C(=O)Nc1nc2c(s1)C(=O)CC(C)(C)C2", "note": "(stereo not given)", "viability": 120},
      {"smiles": "O=C(C(Cc1ccccc1)n1cccc1)N1CCCCCC1", "note": "(stereo not given)", "viability": 99},
      {"smiles": "Cc1ccc(NC(=O)c2cc(-c3ccc(C)o3)nc3ccccc23)nc1", "viability": 80},
      {"smiles": "Cc1cccc(-n2ncc3c(NCCCn4ccnc4)ncnc32)c1", "viability": 91.5},
      {"smiles": "Cc1ccc(CNC(=O)C2CCCN(S(=O)(=O)c3cnc[nH]3)C2)cc1", "note": "(stereo not given)", "viability": 94},
      {"smiles": "CCCN1CCN(CCCNC(=O)Cn2ncc3c4ccccc4n(C)c3c2=O)CC1", "viability": 99},
      {"smiles": "CN(C)c1cc(NC(=O)CN2CCOCC2)c2ccccc2n1", "viability": 110},
      {"smiles": "CN(C)S(=O)(=O)c1ccc2c(c1)c(=O)c(C(=O)NCCCN1CCCCCC1)cn2C", "viability": 110},
      {"smiles": "CC(C)c1ccc(C(O)c2cnc(C(C)C)n2C)cc1", "note": "(stereo not given)", "viability": 112},
      {"smiles": "CCN(CC)C(=O)c1ccc(CS(=O)(=O)c2ccc(OC)cc2)o1", "viability": 84.5},
      {"smiles": "COc1ccc2c(c1)CCc1cc(C(=O)N3CCN(c4ccc(N5CCOCC5)nn4)CC3)sc1-2", "viability": 93.5},
      {"smiles": "COc1ccc(-c2[nH]c(-c3cccc(OC)c3)nc2SCC(=O)NCc2ccco2)cc1", "viability": 95.5},
      {"smiles": "CCSc1nnc(N2C(=O)CC(c3ccsc3)C3=C2CC(C)(C)CC3=O)s1", "note": "(stereo not given)", "viability": 89},
      {"smiles": "CC1=C(C(=O)Nc2cccnc2)C(c2ccc(C(C)C)cc2)n2ncnc2N1", "note": "(stereo not given)", "viability": 89.5},
      {"smiles": "CCCCN=CC1=C(O)C(C(=O)OC)C(C)(C)CC1=O", "note": "(stereo not given)", "viability": 79},
      {"smiles": "O=C1c2ccccc2C(Nc2cccnc2)N1Cc1ccccc1Cl", "note": "(stereo not given)", "viability": 93},
      {"smiles": "CC(=O)NC(CCS(C)(=O)=O)C(=O)Nc1cccc(C)c1", "note": "(stereo not given)", "viability": 88.5},
      {"smiles": "Cc1ccc(N2CCN(S(=O)(=O)N(C)C)CC2)c(C)c1", "viability": 98.5},
      {"smiles": "CCOc1ccc(NC(=O)CCN2CCN(c3ccccc3)CC2)cc1", "viability": 94.5},
      {"smiles": "CCOC(=O)C1=C(C)Nc2nnnn2C1c1ccc(OC)c(Br)c1", "note": "(stereo not given)", "viability": 106},
      {"smiles": "CC(C)c1nnc(NC(=O)Cc2cccs2)s1", "viability": 106},
      {"smiles": "Cc1ccnc(NC(=O)C2CCC(CNc3c(N4CCCC4)c(=O)c3=O)CC2)c1", "note": "(stereo not given)", "viability": 93},
      {"smiles": "CCN(CCCNS(=O)(=O)c1ccc2c(c1)oc(=O)n2C)c1cccc(C)c1", "viability": 88},
      {"smiles": "O=C(NCC1CCCO1)C1CCN(S(=O)(=O)c2cccc3cccnc23)CC1", "note": "(stereo not given)", "viability": 102},
      {"smiles": "CCn1c(C(=O)N2CCC(C(=O)N3CCN(c4ccccn4)CC3)CC2)cc2sccc21", "viability": 95},
      {"smiles": "O=C(O)COc1ccc(S(=O)(=O)NCCc2ccccc2)cc1", "viability": 105},
      {"smiles": "CCOC(=O)N1CCN(C(=O)c2ccc(CS(=O)(=O)c3c(Cl)cccc3Cl)o2)CC1", "viability": 114},
      {"smiles": "CNC(=O)c1ccsc1NC(=O)c1ccccc1", "viability": 88.5},
      {"smiles": "CSc1nc2ccccc2c(=O)n1N", "viability": 109},
      {"smiles": "CCN1CCN(C(c2cccs2)C(C)NC(=O)c2ccccc2)CC1", "note": "(stereo not given)", "viability": 92},
      {"smiles": "CC(Sc1nc(-c2ccccc2)cc(C(F)(F)F)n1)C(=O)N1CCCC1", "note": "(stereo not given)", "viability": 84.5},
      {"smiles": "CCOc1cccc(-c2nnc3n2N=C(c2cc(OC)ccc2OC)CS3)c1", "viability": 104},
      {"smiles": "COc1cc(NC(=O)C2CCCN2S(=O)(=O)c2cccc3cccnc23)cc(OC)c1OC", "note": "(stereo not given)", "viability": 72},
      {"smiles": "CCOC(=O)c1ccc(-n2c(C)nc3c(cnn3-c3ccccc3C)c2=O)cc1", "viability": 94},
      {"smiles": "O=C(Nc1c(C(=O)NCc2ccco2)cnn1-c1ccccc1)c1ccc(F)cc1", "viability": 95.5},
      {"smiles": "O=C(NCCC1=CCCCC1)C1CCN(S(=O)(=O)c2cccc3cccnc23)CC1", "viability": 104}
    ]},
    {"target": "Receptor tyrosine-protein kinase erbB-2 (Homo sapiens) (UniProt P04626)", "sequence (P04626 whole entry, looked up)": "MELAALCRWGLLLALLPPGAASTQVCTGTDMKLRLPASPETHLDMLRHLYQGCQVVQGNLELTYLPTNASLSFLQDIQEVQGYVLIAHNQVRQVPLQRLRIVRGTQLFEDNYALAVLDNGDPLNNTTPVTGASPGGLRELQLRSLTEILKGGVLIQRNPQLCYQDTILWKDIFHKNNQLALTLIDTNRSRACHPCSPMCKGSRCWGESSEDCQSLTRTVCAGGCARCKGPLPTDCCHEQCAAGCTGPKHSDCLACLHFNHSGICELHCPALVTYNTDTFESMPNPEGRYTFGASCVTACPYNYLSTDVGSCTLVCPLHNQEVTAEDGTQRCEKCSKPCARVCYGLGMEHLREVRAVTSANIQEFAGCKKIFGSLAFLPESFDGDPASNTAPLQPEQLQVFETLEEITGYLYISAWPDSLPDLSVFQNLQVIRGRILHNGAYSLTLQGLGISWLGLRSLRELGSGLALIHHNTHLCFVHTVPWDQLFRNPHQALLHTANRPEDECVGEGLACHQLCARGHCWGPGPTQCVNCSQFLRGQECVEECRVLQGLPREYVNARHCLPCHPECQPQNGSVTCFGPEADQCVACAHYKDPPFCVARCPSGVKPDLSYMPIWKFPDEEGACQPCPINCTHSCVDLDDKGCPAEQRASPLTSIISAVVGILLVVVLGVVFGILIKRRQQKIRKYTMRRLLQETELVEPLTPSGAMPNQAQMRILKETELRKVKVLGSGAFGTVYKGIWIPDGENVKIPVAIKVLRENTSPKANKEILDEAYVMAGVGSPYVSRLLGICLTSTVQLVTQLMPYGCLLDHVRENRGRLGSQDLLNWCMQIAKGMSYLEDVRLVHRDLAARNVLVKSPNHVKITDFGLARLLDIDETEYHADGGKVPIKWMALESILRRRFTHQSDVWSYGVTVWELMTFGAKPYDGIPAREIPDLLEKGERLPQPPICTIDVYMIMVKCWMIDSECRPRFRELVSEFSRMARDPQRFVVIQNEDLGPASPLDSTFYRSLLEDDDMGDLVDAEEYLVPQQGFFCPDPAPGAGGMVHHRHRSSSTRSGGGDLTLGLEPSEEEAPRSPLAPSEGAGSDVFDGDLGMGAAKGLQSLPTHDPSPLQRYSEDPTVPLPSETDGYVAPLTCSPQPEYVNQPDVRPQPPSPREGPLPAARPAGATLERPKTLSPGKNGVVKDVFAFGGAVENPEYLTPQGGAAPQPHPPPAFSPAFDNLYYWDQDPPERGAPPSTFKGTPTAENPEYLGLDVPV", "assay": "Her2 expression decrease, cell viability multiplex – SKBR3 breast tumor cells, AlphaScreen, ATP viability, primary screen (AID 461);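 on viability: percent of carrier control wells set as 100% viability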", "conditions": "18-24 h, at 10 µM, stronger effect = lower value", "values": [
      {"smiles": "CCCCC(=O)NCCc1cc2c(C)ccc(C)c2[nH]c1=O", "Her2 level": "95% (inactive)"},
      {"smiles": "CN1CCN(C2=C(Cl)C(=O)N(c3cccc(Cl)c3)C2=O)CC1", "Her2 level": "96.5% (inactive)"},
      {"smiles": "Cc1ccc(Cn2c(=O)c3ccccc3n3c(CCC(=O)O)nnc23)cc1", "Her2 level": "100% (inactive)"},
      {"smiles": "COc1cc(/C=N/n2cnnc2)ccc1OCC(=O)N1CCOCC1", "Her2 level": "93.5% (inactive)"},
      {"smiles": "CCC(C)C(=O)Nc1nc2c(s1)C(=O)CC(C)(C)C2", "note": "(stereo not given)", "Her2 level": "106% (inactive)"},
      {"smiles": "O=C(C(Cc1ccccc1)n1cccc1)N1CCCCCC1", "note": "(stereo not given)", "Her2 level": "102% (inactive)"},
      {"smiles": "Cc1ccc(NC(=O)c2cc(-c3ccc(C)o3)nc3ccccc23)nc1", "Her2 level": "74% (inactive)"},
      {"smiles": "Cc1cccc(-n2ncc3c(NCCCn4ccnc4)ncnc32)c1", "Her2 level": "93.5% (inactive)"},
      {"smiles": "Cc1ccc(CNC(=O)C2CCCN(S(=O)(=O)c3cnc[nH]3)C2)cc1", "note": "(stereo not given)", "Her2 level": "110% (inactive)"},
      {"smiles": "CCCN1CCN(CCCNC(=O)Cn2ncc3c4ccccc4n(C)c3c2=O)CC1", "Her2 level": "120% (inactive)"},
      {"smiles": "CN(C)c1cc(NC(=O)CN2CCOCC2)c2ccccc2n1", "Her2 level": "100% (inactive)"},
      {"smiles": "CN(C)S(=O)(=O)c1ccc2c(c1)c(=O)c(C(=O)NCCCN1CCCCCC1)cn2C", "Her2 level": "105% (inactive)"},
      {"smiles": "CC(C)c1ccc(C(O)c2cnc(C(C)C)n2C)cc1", "note": "(stereo not given)", "Her2 level": "92% (inactive)"},
      {"smiles": "CCN(CC)C(=O)c1ccc(CS(=O)(=O)c2ccc(OC)cc2)o1", "Her2 level": "116% (inactive)"},
      {"smiles": "COc1ccc2c(c1)CCc1cc(C(=O)N3CCN(c4ccc(N5CCOCC5)nn4)CC3)sc1-2", "Her2 level": "79% (inactive)"},
      {"smiles": "COc1ccc(-c2[nH]c(-c3cccc(OC)c3)nc2SCC(=O)NCc2ccco2)cc1", "Her2 level": "85.5% (inactive)"},
      {"smiles": "CCSc1nnc(N2C(=O)CC(c3ccsc3)C3=C2CC(C)(C)CC3=O)s1", "note": "(stereo not given)", "Her2 level": "108% (inactive)"},
      {"smiles": "CC1=C(C(=O)Nc2cccnc2)C(c2ccc(C(C)C)cc2)n2ncnc2N1", "note": "(stereo not given)", "Her2 level": "105% (inactive)"},
      {"smiles": "CCCCN=CC1=C(O)C(C(=O)OC)C(C)(C)CC1=O", "note": "(stereo not given)", "Her2 level": "93.5% (inactive)"},
      {"smiles": "O=C1c2ccccc2C(Nc2cccnc2)N1Cc1ccccc1Cl", "note": "(stereo not given)", "Her2 level": "91% (inactive)"},
      {"smiles": "CC(=O)NC(CCS(C)(=O)=O)C(=O)Nc1cccc(C)c1", "note": "(stereo not given)", "Her2 level": "121% (inactive)"},
      {"smiles": "Cc1ccc(N2CCN(S(=O)(=O)N(C)C)CC2)c(C)c1", "Her2 level": "116% (inactive)"},
      {"smiles": "CCOc1ccc(NC(=O)CCN2CCN(c3ccccc3)CC2)cc1", "Her2 level": "104% (inactive)"},
      {"smiles": "CCOC(=O)C1=C(C)Nc2nnnn2C1c1ccc(OC)c(Br)c1", "note": "(stereo not given)", "Her2 level": "106% (inactive)"},
      {"smiles": "CC(C)c1nnc(NC(=O)Cc2cccs2)s1", "Her2 level": "92% (inactive)"},
      {"smiles": "Cc1ccnc(NC(=O)C2CCC(CNc3c(N4CCCC4)c(=O)c3=O)CC2)c1", "note": "(stereo not given)", "Her2 level": "93.5% (inactive)"},
      {"smiles": "CCN(CCCNS(=O)(=O)c1ccc2c(c1)oc(=O)n2C)c1cccc(C)c1", "Her2 level": "100% (inactive)"},
      {"smiles": "O=C(NCC1CCCO1)C1CCN(S(=O)(=O)c2cccc3cccnc23)CC1", "note": "(stereo not given)", "Her2 level": "93.5% (inactive)"},
      {"smiles": "CCn1c(C(=O)N2CCC(C(=O)N3CCN(c4ccccn4)CC3)CC2)cc2sccc21", "Her2 level": "108% (inactive)"},
      {"smiles": "O=C(O)COc1ccc(S(=O)(=O)NCCc2ccccc2)cc1", "Her2 level": "103% (inactive)"},
      {"smiles": "CCOC(=O)N1CCN(C(=O)c2ccc(CS(=O)(=O)c3c(Cl)cccc3Cl)o2)CC1", "Her2 level": "128% (inactive)"},
      {"smiles": "CNC(=O)c1ccsc1NC(=O)c1ccccc1", "Her2 level": "74% (inactive)"},
      {"smiles": "CSc1nc2ccccc2c(=O)n1N", "Her2 level": "94.5% (inactive)"},
      {"smiles": "CCN1CCN(C(c2cccs2)C(C)NC(=O)c2ccccc2)CC1", "note": "(stereo not given)", "Her2 level": "88% (inactive)"},
      {"smiles": "CC(Sc1nc(-c2ccccc2)cc(C(F)(F)F)n1)C(=O)N1CCCC1", "note": "(stereo not given)", "Her2 level": "94.5% (inactive)"},
      {"smiles": "CCOc1cccc(-c2nnc3n2N=C(c2cc(OC)ccc2OC)CS3)c1", "Her2 level": "83.5% (inactive)"},
      {"smiles": "COc1cc(NC(=O)C2CCCN2S(=O)(=O)c2cccc3cccnc23)cc(OC)c1OC", "note": "(stereo not given)", "Her2 level": "81% (inactive)"},
      {"smiles": "CCOC(=O)c1ccc(-n2c(C)nc3c(cnn3-c3ccccc3C)c2=O)cc1", "Her2 level": "108% (inactive)"},
      {"smiles": "O=C(Nc1c(C(=O)NCc2ccco2)cnn1-c1ccccc1)c1ccc(F)cc1", "Her2 level": "116% (inactive)"},
      {"smiles": "O=C(NCCC1=CCCCC1)C1CCN(S(=O)(=O)c2cccc3cccnc23)CC1", "Her2 level": "96% (inactive)"}
    ]}
  ]
}
